PubChem BioAssay (NCI)
Values joined by “and” are separate entries in the source; they are usually repeats but may differ in a detail not shown here. Identical values can stand only once. This is part of a sample that, as a whole, favours compounds with a hit. Of some 83,000 tested, about 20% had one in any assay.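 Single-dose data. Exposure time 48 hours. Values below 10 considered active.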 Active and inactive are the calls of the source.

Assays:
Assay in all cases: NCI-60 one-dose screen, 48 h (100 = growth as untreated, 0 = no growth, -100 = all killed)
[1] = test system: SR leukemia
[2] = test system: RPMI-8226 leukemia
[3] = test system: OVCAR-8 ovarian
[4] = test system: OVCAR-5 ovarian
[5] = test system: OVCAR-4 ovarian
[6] = test system: SK-OV-3 ovarian
[7] = test system: IGROV1 ovarian
[8] = test system: OVCAR-3 ovarian
[9] = test system: HS 578T breast
[10] = test system: NCI/ADR-RES ovarian

Measured: growth

O=C1OCC2=C1C(c1cccc(C(F)(F)F)c1)c1cc3c(cc1N2CCO)CCC3 (stereo not drawn)
inactive: [1]; 10 µM unless noted 11.1% | [2]; 10 µM unless noted 17.9% | [4]; 10 µM unless noted 36.1% | [5]; 10 µM unless noted 52.3% | [7]; 10 µM unless noted 23.5% | [9]; 10 µM unless noted 28% | [10]; 10 µM unless noted 17.7%
active: [3]; 10 µM unless noted 5.39% | [6]; 10 µM unless noted 5.48% | [8]; 10 µM unless noted -17.8%

Nc1ncc(-c2ccc3ncnc(N4CCc5ccc(Cl)cc54)c3c2)cc1C(F)(F)F
inactive: [3]; 10 µM unless noted 25.2% | [4]; 10 µM unless noted 12.2% | [8]; 10 µM unless noted 10.8% | [10]; 10 µM unless noted 20.3%
active: [1]; 10 µM unless noted -5.75% | [2]; 10 µM unless noted -3.24% | [5]; 10 µM unless noted 8.43% | [6]; 10 µM unless noted 6.83% | [7]; 10 µM unless noted -53.3% | [9]; 10 µM unless noted -14.3%

Cc1ccc(/C=C/c2c(C(=O)/C=C/c3ccccc3)c(C)nc3ccccc23)cc1
inactive: [1]; 10 µM unless noted 12.7% | [5]; 10 µM unless noted 39.9% | [6]; 10 µM unless noted 70.1% | [7]; 10 µM unless noted 11.3% | [9]; 10 µM unless noted 35.6%
active: [2]; 10 µM unless noted -7.87% | [3]; 10 µM unless noted 1.99% | [4]; 10 µM unless noted 1.05% | [8]; 10 µM unless noted -22% | [10]; 10 µM unless noted 8.38%

C=C1CC[C@@H]2[C@](C)(COC(C)=O)[C@H](OC(C)=O)CC[C@@]2(C)[C@@H]1CC(Nc1ccc(S(=O)(=O)Nc2nccs2)cc1)C1=CCOC1=O (stereo partly drawn)
inactive: [5]; 10 µM unless noted 38% | [6]; 10 µM unless noted 79.9% | [7]; 10 µM unless noted 12.6% | [9]; 10 µM unless noted 51.9%
active: [1]; 10 µM unless noted -5.84% | [2]; 10 µM unless noted -13.3% | [3]; 10 µM unless noted 4.39% | [4]; 10 µM unless noted 7.82% | [8]; 10 µM unless noted -70.2% | [10]; 10 µM unless noted 9.2%

CCOC(=O)N(O)c1ccc(/C=C/c2ccccc2)cc1
inactive: [1]; 10 µM unless noted 66.7% | [2]; 10 µM unless noted 62.2% and 49.3% | [3]; 10 µM unless noted 76.7% and 37.1% | [5]; 10 µM unless noted 55.8% and 43.5% | [6]; 10 µM unless noted 94.1% and 92.6% | [8]; 10 µM unless noted 34% and 28% | [9]; 10 µM unless noted 94.4% and 112% | [10]; 10 µM unless noted 74.7% and 63.2%
18.9% (inactive) and 3.82% (active): [4]; 10 µM unless noted
active: [7]; 10 µM unless noted 8.91% and 1.54%

Nc1nc(Nc2cccnc2)sc1C(=O)c1ccccc1F
inactive: [1]; 10 µM unless noted 19.1% | [2]; 10 µM unless noted 17.7% | [3]; 10 µM unless noted 31.8% | [4]; 10 µM unless noted 26.2% | [5]; 10 µM unless noted 80.7% | [6]; 10 µM unless noted 85.9% | [7]; 10 µM unless noted 21.3% | [9]; 10 µM unless noted 58.1% | [10]; 10 µM unless noted 48.3%
active: [8]; 10 µM unless noted 9.96%

COc1ccc(-c2nn3c(-c4cc(F)c(Cl)cc4Cl)nnc3s2)cc1
inactive: [1]; 10 µM unless noted 13.1% | [2]; 10 µM unless noted 29.9% | [3]; 10 µM unless noted 67.5% | [4]; 10 µM unless noted 59.5% | [5]; 10 µM unless noted 80% | [6]; 10 µM unless noted 61.1% | [7]; 10 µM unless noted 40.6% | [8]; 10 µM unless noted 27.8%
active: [9]; 10 µM unless noted -20.6% | [10]; 10 µM unless noted 3.63%

CCN(CC)CCCN1C(=O)c2c(c(C)c3c(oc4cc(OC)ccc43)c2C)C1=O
active: [1]; 10 µM unless noted -4.78%
inactive: [2]; 10 µM unless noted 91.6% | [3]; 10 µM unless noted 17% | [4]; 10 µM unless noted 85% | [5]; 10 µM unless noted 111% | [6]; 10 µM unless noted 129% | [7]; 10 µM unless noted 86.6% | [8]; 10 µM unless noted 110% | [9]; 10 µM unless noted 108% | [10]; 10 µM unless noted 96%

CCN(CC)CC(=O)Nc1ccc2ncnc(Nc3ccc(Oc4cccc(F)c4)c(Cl)c3)c2c1
inactive: [2]; 10 µM unless noted 27.6% | [3]; 10 µM unless noted 76.1% | [4]; 10 µM unless noted 80.8% | [5]; 10 µM unless noted 52.6% | [6]; 10 µM unless noted 22.4% | [7]; 10 µM unless noted 18% | [8]; 10 µM unless noted 52.7% | [9]; 10 µM unless noted 79.5% | [10]; 10 µM unless noted 69.6%
active: [1]; 10 µM unless noted 2.54%

O=C(/C=C/c1cccc(Oc2ccc(Cl)cc2)c1)c1ccccc1
active: [1]; 100 µM -25.1% | [2]; 10 µM 0.961% | [2]; 100 µM -30.3% | [3]; 100 µM -50.8% | [4]; 100 µM -82.2% | [5]; 100 µM -80.1% | [6]; 100 µM -93.7% | [7]; 100 µM -49.9% | [8]; 100 µM -94.3% | [9]; 100 µM -28.2% | [10]; 100 µM -46.5%
inactive: [1]; 10 µM 53.5% | [3]; 10 µM 91.8% | [4]; 10 µM 96% | [5]; 10 µM 90.3% | [6]; 10 µM 114% | [7]; 10 µM 102% | [8]; 10 µM 93.3% | [9]; 10 µM 97.5% | [10]; 10 µM 98.8%

CC(=O)/C=C/c1ccc(OCc2ccc(C(C)(C)C)cc2)cc1
inactive: [1]; 10 µM 65.9% | [1]; 100 µM 29.5% | [2]; 10 µM 67.6% | [3]; 10 µM 90.5% | [3]; 100 µM 23.2% | [4]; 10 µM 89% | [4]; 100 µM 37.6% | [6]; 10 µM 77.8% | [6]; 100 µM 39.5% | [7]; 10 µM 98.6% | [7]; 100 µM 81.6% | [8]; 10 µM 94.6% | [8]; 100 µM 47.1% | [9]; 10 µM 75.5% | [9]; 100 µM 10.3% | [10]; 10 µM 81.1%
active: [2]; 100 µM 0.803% | [10]; 100 µM 7.42%
